In PubChem BioAssay (NCI):
Values joined by “and” are separate entries in the source; they are usually repeats but may differ in a detail not shown here. Equal values may be shown once. The panel holds about 83,000 compounds, 20% with a hit somewhere; the sample as a whole holds those more often.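 The test compound was applied at a single concentration to cells in 96-well plates for 48 hours, and percent growth was recorded.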

Experiments:
Assay in all cases: NCI-60 one-dose screen, 48 h (100 = growth as untreated, 0 = no growth, -100 = all killed)
Details in all cases: 10 µM unless noted; active means growth percent below 10; inactive means the rest
SK-MEL-2 melanoma = test system: SK-MEL-2 melanoma
EKVX NSCLC = test system: EKVX NSCLC
SN12C renal = test system: SN12C renal
UO-31 renal = test system: UO-31 renal
TK-10 renal = test system: TK-10 renal
ACHN renal = test system: ACHN renal
CAKI-1 renal = test system: CAKI-1 renal
CCRF-CEM leukemia = test system: CCRF-CEM leukemia
MOLT-4 leukemia = test system: MOLT-4 leukemia
A498 renal = test system: A498 renal

Measured: growth

Cc1ccc([N+](=O)[O-])cc1Br
inactive: SK-MEL-2 melanoma 95.6% | EKVX NSCLC 101% | SN12C renal 98.2% | UO-31 renal 92.1% | TK-10 renal 97.1% | ACHN renal 98.3% | CAKI-1 renal 101% | CCRF-CEM leukemia 105% | MOLT-4 leukemia 81.7%

COC(=O)CCOc1ccccc1
inactive: SK-MEL-2 melanoma 84% | EKVX NSCLC 96.6% | SN12C renal 110% | UO-31 renal 86.8% | TK-10 renal 108% | ACHN renal 91.8% | CAKI-1 renal 86.3% | CCRF-CEM leukemia 95.2% | MOLT-4 leukemia 98.6%

Cc1cccc(Cl)c1N
inactive: SK-MEL-2 melanoma 121% | EKVX NSCLC 122% | SN12C renal 112% | UO-31 renal 103% | TK-10 renal 111% | ACHN renal 108% | CAKI-1 renal 92.8% | CCRF-CEM leukemia 128% | MOLT-4 leukemia 100%

Oc1ccc(O)c(-c2ccccc2)c1
inactive: SK-MEL-2 melanoma 72.5% | EKVX NSCLC 77.7% | SN12C renal 68% | UO-31 renal 43.4% | TK-10 renal 96.8% | ACHN renal 74.1% | CAKI-1 renal 74.6% | CCRF-CEM leukemia 10.1% | MOLT-4 leukemia 20.7%

CS(=O)(=O)c1nsc(N)n1
inactive: SK-MEL-2 melanoma 96.3% | EKVX NSCLC 108% | SN12C renal 101% | UO-31 renal 91.4% | TK-10 renal 101% | ACHN renal 107% | CAKI-1 renal 103% | A498 renal 97.4% | CCRF-CEM leukemia 106% | MOLT-4 leukemia 103%

CC(=O)c1cc2ccccc2o1
inactive: SK-MEL-2 melanoma 97.9% | EKVX NSCLC 106% | SN12C renal 101% | UO-31 renal 99.6% | TK-10 renal 93.6% | ACHN renal 101% | CAKI-1 renal 99.6% | A498 renal 104% | CCRF-CEM leukemia 106% | MOLT-4 leukemia 99.7%

CC1NC(C)c2ccc3ccccc3c2O1 (stereo not given)
inactive: SK-MEL-2 melanoma 100% | EKVX NSCLC 123% | SN12C renal 99.1% | UO-31 renal 69.4% | TK-10 renal 110% | ACHN renal 98.3% | CAKI-1 renal 96.7% | CCRF-CEM leukemia 97.9% | MOLT-4 leukemia 105%

CC(C)=NOC(C)C(=O)O (stereo not given)
inactive: SK-MEL-2 melanoma 107% | EKVX NSCLC 95.9% | SN12C renal 94.1% | UO-31 renal 97.5% | TK-10 renal 104% | ACHN renal 102% | CAKI-1 renal 104% | CCRF-CEM leukemia 103% | MOLT-4 leukemia 105%

Cc1c(Cl)cc(Cl)c(N)c1Cl
inactive: SK-MEL-2 melanoma 104% | EKVX NSCLC 103% | SN12C renal 117% | UO-31 renal 92.6% | TK-10 renal 109% | ACHN renal 115% | CAKI-1 renal 88.7% | A498 renal 91% | CCRF-CEM leukemia 95.5% | MOLT-4 leukemia 110%

CNc1ccc(O)cc1
inactive: SK-MEL-2 melanoma 110% and 118% | EKVX NSCLC 80.1% | SN12C renal 103% | UO-31 renal 82.4% and 95.4% | TK-10 renal 144% and 121% | ACHN renal 92.6% and 112% | CAKI-1 renal 105% and 104% | CCRF-CEM leukemia 101% and 110% | MOLT-4 leukemia 110% and 129%

CC(=O)Oc1cc(C)c(OC(C)=O)c(C)c1C
inactive: SK-MEL-2 melanoma 102% | EKVX NSCLC 95.8% | SN12C renal 98.9% | UO-31 renal 88.2% | ACHN renal 100% | CAKI-1 renal 77.4% | A498 renal 109% | CCRF-CEM leukemia 100%

CC(=O)Oc1ccc(C2(c3ccc(OC(C)=O)cc3)C(=O)Nc3ccccc32)cc1
inactive: SK-MEL-2 melanoma 90.4% and 80.7% | EKVX NSCLC 86% and 85.8% | SN12C renal 17.7% and 16% | UO-31 renal 81.9% and 85.4% | ACHN renal 67.6% and 63% | CAKI-1 renal 68.2% and 77.4% | A498 renal 107% and 111% | CCRF-CEM leukemia 97.9% and 86.7% | MOLT-4 leukemia 71.4% and 97.6%
